Laboratory results: PubChem BioAssay
A number with no mark means an inactive call. Calls of active or inactive are those of the source.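 Rule for the calls, unless noted: active = mean inhibition over 43.08%, the solvent-only control mean plus 3 SD; inactive = the rest.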

Experiments:
[1] = biological target: Nuclear receptor coactivator 3 (Homo sapiens) (UniProt Q9Y6Q9); experiment: SRC3 coactivator transcriptional activity inhibitors, confirmation, cell-based, luminescence, quadruplicate (AID 588792); settings: HEK293 GAL4-SRC3 luciferase reporter, at 3.6 µM, hits give high values;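 note: 0% = DMSO treated cells and 100% = gossypol at 36 µM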
Chain of Nuclear receptor coactivator 3 (Homo sapiens) (Q9Y6Q9 whole entry, looked up, the tested form may be a part): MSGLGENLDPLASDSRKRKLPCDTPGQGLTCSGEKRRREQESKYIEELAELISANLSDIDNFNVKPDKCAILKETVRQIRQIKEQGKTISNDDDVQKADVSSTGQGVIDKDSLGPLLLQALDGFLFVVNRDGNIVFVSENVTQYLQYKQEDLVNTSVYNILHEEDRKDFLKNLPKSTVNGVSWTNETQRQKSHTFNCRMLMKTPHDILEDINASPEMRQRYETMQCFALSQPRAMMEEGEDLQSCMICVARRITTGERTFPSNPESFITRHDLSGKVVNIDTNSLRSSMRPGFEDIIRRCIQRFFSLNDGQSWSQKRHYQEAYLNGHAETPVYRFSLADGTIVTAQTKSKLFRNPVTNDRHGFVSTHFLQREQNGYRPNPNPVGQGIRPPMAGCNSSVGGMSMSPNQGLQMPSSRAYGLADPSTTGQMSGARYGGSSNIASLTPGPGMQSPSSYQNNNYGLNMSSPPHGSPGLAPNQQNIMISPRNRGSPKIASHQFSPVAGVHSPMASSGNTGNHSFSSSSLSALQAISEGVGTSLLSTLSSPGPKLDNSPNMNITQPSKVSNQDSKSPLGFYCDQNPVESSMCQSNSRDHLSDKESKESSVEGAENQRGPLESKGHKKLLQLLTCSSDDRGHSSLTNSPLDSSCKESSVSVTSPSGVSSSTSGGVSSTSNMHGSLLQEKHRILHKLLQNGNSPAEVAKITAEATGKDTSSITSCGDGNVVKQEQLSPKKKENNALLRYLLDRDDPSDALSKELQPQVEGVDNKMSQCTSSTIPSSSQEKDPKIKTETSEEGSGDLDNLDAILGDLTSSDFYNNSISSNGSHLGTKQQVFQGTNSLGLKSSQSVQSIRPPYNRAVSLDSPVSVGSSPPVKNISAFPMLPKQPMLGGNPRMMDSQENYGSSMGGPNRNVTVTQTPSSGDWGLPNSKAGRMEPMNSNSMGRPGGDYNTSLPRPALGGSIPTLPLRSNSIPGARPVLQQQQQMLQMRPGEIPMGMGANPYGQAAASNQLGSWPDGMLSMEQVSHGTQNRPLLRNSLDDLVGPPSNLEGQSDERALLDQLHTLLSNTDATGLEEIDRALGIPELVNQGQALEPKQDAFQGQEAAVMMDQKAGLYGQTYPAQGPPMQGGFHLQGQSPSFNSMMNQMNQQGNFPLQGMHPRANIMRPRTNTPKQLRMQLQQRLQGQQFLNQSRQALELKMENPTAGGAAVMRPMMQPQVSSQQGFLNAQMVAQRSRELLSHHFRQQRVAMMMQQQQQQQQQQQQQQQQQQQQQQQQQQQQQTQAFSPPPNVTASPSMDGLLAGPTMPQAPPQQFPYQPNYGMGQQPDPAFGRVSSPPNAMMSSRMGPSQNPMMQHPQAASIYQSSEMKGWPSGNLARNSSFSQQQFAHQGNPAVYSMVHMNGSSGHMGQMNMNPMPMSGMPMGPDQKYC

[2] = tested on: transactivating tegument protein VP16 (Human herpesvirus 1), Gal4-VP16 luciferase reporter; experiment: VP16 transactivation inhibitors, counter-screen for SRC3 inhibitor project, cell-based, luminescence, high throughput (AID 588794; in the data active = inhibition above about 30%); settings: mammalian cells, VP16-driven luciferase reporter luminescence; at 3.6 µM; hits give high values

In the case of `CC(=NNC(=O)c1ccncc1)c1ccc2ccccc2c1O`, the inhibition [1] is reported as 45.1% (active) and the inhibition [2] is reported as 32.6% (active).
`COc1ccccc1OCC(=O)N/N=C/c1c(O)ccc2ccccc12` showed an inhibition [1] of 12.8% and an inhibition [2] of 22.8%.
With `Cn1nc(CC(=O)Nc2ccc(N3CCN(C(=O)OC(C)(C)C)CC3)cc2)c2ccccc2c1=O` the inhibition [1] was 17.6% and the inhibition [2] was 42.2% (active).
In the case of `CC(=O)N(Cc1ccc(F)cc1)C1=C(NCc2ccccc2)C(=O)c2ccccc2C1=O`, the inhibition [1] is reported as 30.9% and the inhibition [2] is reported as 31.9% (active).
Compound `O=C(CNc1cccc2ccccc12)N/N=C/c1ccc[nH]1` has an inhibition [1] of 7.38% and an inhibition [2] of 5.09%.
Work on `CCN(CC)C(=O)c1[nH]cnc1C(=O)N[C@@H](CCCCNC(=O)OC(C)(C)C)C(=O)OC(C)(C)C` yielded an inhibition [1] of 3.8% and an inhibition [2] of -3.67%.
`COc1ccc(OCCOCC(O)CN2CCOCC2)cc1` (centres undefined) gave an inhibition [1] of -13.2% and an inhibition [2] of -8.92%.
For `Cn1nnnc1Sc1ncnc2scc(-c3ccccc3)c12`, the inhibition [1] was -4.36% and the inhibition [2] was 2.99%.
In the case of `CCc1[nH]nc2c1C(C1C=CCCC1)C(C#N)=C(N)O2` (centres undefined), the inhibition [1] is reported as 24.7% and the inhibition [2] is reported as 21.2%.
With `C/C(N)=C(/C#N)C(=O)COC(=O)c1ccc(C#N)cc1` the inhibition [1] was -7.91% and the inhibition [2] was -0.63%.
`O=C(NNC(=S)NCc1ccccc1)c1ccc2c(c1)OCO2` showed an inhibition [1] of -11.1% and an inhibition [2] of -11.7%.
Work on `Cc1ccc(-c2cn(-c3ccc(OC(F)F)cc3)c3[n+]2CCCCC3)cc1` yielded an inhibition [1] of 3.74% and an inhibition [2] of 23%.
